Data: PMC5540273 (PLoS ONE, 2017)

tested on: MAST1; settings: concentration: 1 μM, replicates: in singlicate; n = 1
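Also: KINOMEscan kinase panel screen.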

| Structure (SMILES) | %Inh |
| --- | --- |
| O=C(Nc1cccc(-c2nn3ncccc3c2-c2ccnc(Nc3cccc(C(F)(F)F)c3)n2)c1)c1c(F)cccc1F [GSK299495] | 0% |
| O=C(c1ccc(-c2cc(-c3c[nH]nc3-c3ccccn3)ccn2)cc1)N1CCOCC1 [GW812171] | 18% |
| Cc1cccc(Cn2ccn3c(=O)cc(N4CCOCC4)nc23)c1 [GSK2297542] | 0% |
| NS(=O)(=O)c1cccc(-c2ccc3ncc(N4CCOCC4)nc3c2)c1 [GSK1535721] | 0% |
| CCc1ccnc(/C=C/c2n[nH]c3cc(Sc4ccccc4C(=O)NC)ccc23)c1 | 0% |
| O=c1cc(N2CCOCC2)nc2n(Cc3cccc(C(F)(F)F)c3)ccn12 [GSK2297543] | 9% |
| COC(=O)Nc1nc2cc(Oc3ccc(NC(=O)Nc4cc(F)ccc4F)cc3)ccc2[nH]1.Cl [GW701424] | 5% |
| NS(=O)(=O)CCc1cccc(Nc2nccc(-c3c(-c4cccc(NC(=O)c5c(F)cccc5F)c4)nn4ccccc34)n2)c1 [GSK336735] | 0% |
| O=C(NCCNc1ccnc(Nc2ccc(F)cc2)n1)c1cc2ccccc2s1 [GSK1379874] | 0% |
| CC(C)(C)n1cnc2c(N)ncnc21 [SKF-97359] | 58% |
| COc1cc2c(cc1OC[C@@H](O)CO)ncc1c3ccc(C#N)cc3[nH]c21 | 62% |
| O=C(NCCNc1ccnc(Nc2ccc(F)cc2)n1)Nc1ccccc1F [GSK1379880] | 0% |
| Fc1ccc(-c2ncn(CCCN3CCOCC3)c2-c2ccccn2)cc1 [SB-211742] | 18% |
| O=C(Nc1n[nH]c2cc(-c3cccc(F)c3)ccc12)C1CC1 [SB-735464] | 34% |
| Cc1nnc(-c2ccc(C)c(-c3ccc(C(=O)Nc4ccc(NS(C)(=O)=O)cc4)cc3)c2)o1 [GW702865] | 21% |
| CNc1ncnc2[nH]ncc12 [SKF-18355] | 70% |
| Cc1cccc(-c2nc(-c3ccc(S(C)(=O)=O)cc3)sc2-c2ccncc2)c1 | 31% |
| Nc1nc(-c2ccc3c(N)n[nH]c3c2)cc(N2CCCC2)n1 [GSK2227430] | 0% |

| Structure (SMILES) | %Inh |
| --- | --- |
| Fc1ccc(-c2ncn(CCCN3CCOCC3)c2-c2cccnc2)cc1 [SB-211743] | 0% |
| [2H]C([2H])(c1cccc(C(F)(F)F)c1C)n1ccn2c(=O)nc(N3CCOCC3)cc12 [GSK2336394] | 0% |
| c1ccc(-c2cc(-c3c[nH]nc3-c3ccccn3)ccn2)cc1 [GW576604] | 13% |
| CCc1nc(-c2cccc(C)c2)c(-c2ccnc(NCc3ccccc3)c2)s1 | 0% |
| Cn1ccc2ncnc(Oc3ccc(NC(=O)Nc4ccncc4)c(Cl)c3)c21 | 2% |
| COCCNC(=O)c1ccc(-c2cc(C(=O)NC3CC3)cc(F)c2C)cc1 [GW868318] | 68% |
| O=C1NC(=O)C(N2CCc3ccccc32)=C1c1cccc(Cl)c1 [SB-408010] | 0% |
| CN(C1=C(c2ccccc2)C(=O)NC1=O)c1ccccc1 [SB-334860] | 0% |
| NCC(NC(=O)c1cc(-c2cn[nH]c2)c(-c2ccnc3[nH]ccc23)s1)c1ccccc1.O=C(O)C(F)(F)F.O=C(O)C(F)(F)F (stereo not drawn) [GSK1325775] | 0% |
| COc1ccc(Nc2nccc(N3CCC(NC(=O)Nc4cccc(C(C)=O)c4)C3)n2)cc1 (stereo not drawn) [GSK1379731] | 0% |
| Cn1cc(-c2ccc3c(c2)CCN3C(=O)Cc2ccccc2Cl)c2c(N)ncnc21 [GSK2608885] | 0% |
| O=c1cc(N2CCOCC2)nc2n(Cc3cccc(F)c3)ccn12 [GSK2297430] | 0% |
| CN(C(=O)c1ccc(-c2cc(-c3c[nH]nc3-c3ccccn3)ccn2)cc1)C1CCOCC1 [GW810083] | 38% |
| NCCNS(=O)(=O)c1ccc(-c2ccnc3[nH]ccc23)cc1 [GSK977617] | 0% |
| CC(=O)Nc1ccc(COc2ccc(Nc3ccnc4cc(-c5ccccn5)ccc34)cc2)cc1.Cl [GW440148] | 16% |
| NS(=O)(=O)c1cccc(-c2ccc3nccc(-c4cccc(S(N)(=O)=O)c4)c3c2)c1 [GW867253] | 47% |
| N#Cc1c(N2CCOCC2)sc(-c2ccn[nH]2)c1-c1ccc(Cl)cc1 | 53% |

tested on: T1, MEK1; settings: concentration: 1 μM, replicates: in singlicate; n = 1
T1 construct: gene MAP2K1

| Structure (SMILES) | %Inh |
| --- | --- |
| O=C(Nc1cccc(-c2nn3ncccc3c2-c2ccnc(Nc3cccc(C(F)(F)F)c3)n2)c1)c1c(F)cccc1F [GSK299495] | 48% |
| O=C(c1ccc(-c2cc(-c3c[nH]nc3-c3ccccn3)ccn2)cc1)N1CCOCC1 [GW812171] | 31% |
| Cc1cccc(Cn2ccn3c(=O)cc(N4CCOCC4)nc23)c1 [GSK2297542] | 0% |
| NS(=O)(=O)c1cccc(-c2ccc3ncc(N4CCOCC4)nc3c2)c1 [GSK1535721] | 11% |
| CCc1ccnc(/C=C/c2n[nH]c3cc(Sc4ccccc4C(=O)NC)ccc23)c1 | 0% |
| O=c1cc(N2CCOCC2)nc2n(Cc3cccc(C(F)(F)F)c3)ccn12 [GSK2297543] | 0% |
| COC(=O)Nc1nc2cc(Oc3ccc(NC(=O)Nc4cc(F)ccc4F)cc3)ccc2[nH]1.Cl [GW701424] | 0% |
| NS(=O)(=O)CCc1cccc(Nc2nccc(-c3c(-c4cccc(NC(=O)c5c(F)cccc5F)c4)nn4ccccc34)n2)c1 [GSK336735] | 82% |
| O=C(NCCNc1ccnc(Nc2ccc(F)cc2)n1)c1cc2ccccc2s1 [GSK1379874] | 0% |
| CC(C)(C)n1cnc2c(N)ncnc21 [SKF-97359] | 0% |
| COc1cc2c(cc1OC[C@@H](O)CO)ncc1c3ccc(C#N)cc3[nH]c21 | 45% |
| O=C(NCCNc1ccnc(Nc2ccc(F)cc2)n1)Nc1ccccc1F [GSK1379880] | 0% |
| Fc1ccc(-c2ncn(CCCN3CCOCC3)c2-c2ccccn2)cc1 [SB-211742] | 6% |
| O=C(Nc1n[nH]c2cc(-c3cccc(F)c3)ccc12)C1CC1 [SB-735464] | 8% |
| Cc1nnc(-c2ccc(C)c(-c3ccc(C(=O)Nc4ccc(NS(C)(=O)=O)cc4)cc3)c2)o1 [GW702865] | 8% |
| CNc1ncnc2[nH]ncc12 [SKF-18355] | 13% |
| Cc1cccc(-c2nc(-c3ccc(S(C)(=O)=O)cc3)sc2-c2ccncc2)c1 | 2% |

| Structure (SMILES) | %Inh |
| --- | --- |
| Nc1nc(-c2ccc3c(N)n[nH]c3c2)cc(N2CCCC2)n1 [GSK2227430] | 0% |
| Fc1ccc(-c2ncn(CCCN3CCOCC3)c2-c2cccnc2)cc1 [SB-211743] | 27% |
| [2H]C([2H])(c1cccc(C(F)(F)F)c1C)n1ccn2c(=O)nc(N3CCOCC3)cc12 [GSK2336394] | 0% |
| c1ccc(-c2cc(-c3c[nH]nc3-c3ccccn3)ccn2)cc1 [GW576604] | 0% |
| CCc1nc(-c2cccc(C)c2)c(-c2ccnc(NCc3ccccc3)c2)s1 | 0% |
| Cn1ccc2ncnc(Oc3ccc(NC(=O)Nc4ccncc4)c(Cl)c3)c21 | 40% |
| COCCNC(=O)c1ccc(-c2cc(C(=O)NC3CC3)cc(F)c2C)cc1 [GW868318] | 25% |
| O=C1NC(=O)C(N2CCc3ccccc32)=C1c1cccc(Cl)c1 [SB-408010] | 0% |
| CN(C1=C(c2ccccc2)C(=O)NC1=O)c1ccccc1 [SB-334860] | 0% |
| NCC(NC(=O)c1cc(-c2cn[nH]c2)c(-c2ccnc3[nH]ccc23)s1)c1ccccc1.O=C(O)C(F)(F)F.O=C(O)C(F)(F)F (stereo not drawn) [GSK1325775] | 0% |
| COc1ccc(Nc2nccc(N3CCC(NC(=O)Nc4cccc(C(C)=O)c4)C3)n2)cc1 (stereo not drawn) [GSK1379731] | 0% |
| Cn1cc(-c2ccc3c(c2)CCN3C(=O)Cc2ccccc2Cl)c2c(N)ncnc21 [GSK2608885] | 70% |
| O=c1cc(N2CCOCC2)nc2n(Cc3cccc(F)c3)ccn12 [GSK2297430] | 0% |
| CN(C(=O)c1ccc(-c2cc(-c3c[nH]nc3-c3ccccn3)ccn2)cc1)C1CCOCC1 [GW810083] | 0% |
| CC(=O)Nc1ccc(COc2ccc(Nc3ccnc4cc(-c5ccccn5)ccc34)cc2)cc1.Cl [GW440148] | 51% |
| NS(=O)(=O)c1cccc(-c2ccc3nccc(-c4cccc(S(N)(=O)=O)c4)c3c2)c1 [GW867253] | 23% |
| N#Cc1c(N2CCOCC2)sc(-c2ccn[nH]2)c1-c1ccc(Cl)cc1 | 5% |
